Assay results reported in PubChem BioAssay.
Several values for one entry are separate records, joined by “and”; a condition that tells them apart may be missing. Identical values can stand only once.

experiment: anti-His antibody binders, primary screen, artefact control for SMM control protein annotation, biochemical, small-molecule microarray, 635 nm fluorescence (AID 1128); conditions: anti-His Alexa647 antibody binding, higher = more signal;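 also: score merges feature fluorescence with signal-to-noise for each printed compound spot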

SMILES	composite z-score
C=CCN(CCCC)C(=O)C(c1cccs1)N(CCOCCO)C(=O)/C=C\C(=O)O (stereo not drawn)	-0.542 and 1.17
CC(C)[Si]1(C(C)C)OCc2cc(CCCc3cc4c(c(CCc5ccccc5)n3)[Si](C(C)C)(C(C)C)OC4)nc(CCc3ccccc3)c21	-0.779 and 0.0773
O=C1[C@H]2[C@H]3[C@H](O)[C@H](O)CC(=NOCc4ccccc4)[C@H]3CC[C@H]2C(=O)N1Cc1ccccc1	0.17
C=CCN(C(=O)C1N(CCOCCO)C(=O)C2C(C(=O)O)C3C=CC21O3)c1ccc(OC)cc1 (stereo not drawn)	-0.576 and -1.3
C=CCN(CCCCC)C(=O)C(c1cccs1)N(C(=O)/C=C\C(=O)O)c1c(Cl)cccc1CO (stereo not drawn)	-2 and 0.586
C=C[C@@H](OC)[C@H](O)c1ccc(OCCO)cc1	3.17 and -0.401
CC(=O)OC[C@H]1O[C@H](C#CC(C)(C)C)C=C[C@@H]1OC(C)=O	0.726
C[N+](C)(C)CCCCCCNC(=O)[C@H]1C[C@H]2C(=O)N[C@@H](CCCC[N+](C)(C)C)C(=O)N2[C@H]1c1ccc(O)cc1	-0.389 and 0.368
COc1ccc(-c2ccc3c(n2)CCCN3CC(O)CN2CCCc3nc(-c4ccc(Br)cc4)ccc32)cc1 (stereo not drawn)	1.33 and 1.2
CC(CO)N1C(=O)[C@@H]2C3C(=O)OCCC=C[C@H]3OC23C=CCN(Cn2nnc4ccccc42)C(=O)[C@@H]13 (stereo partly drawn)	0.398 and 1.77
C[C@@]1([C@@H](NC(=O)Cc2ccccc2)c2ccc(-c3ccccc3)cc2)C[C@H]1C1CCCCC1	1.13 and 1.49 and 1.27
C=CCN(CCCC)C(=O)C(c1cccs1)N(C(=O)/C=C\C(=O)O)c1c(Cl)cccc1CO (stereo not drawn)	-0.71 and -0.792
C=C[C@@H](C)[C@@H](O)c1ccc(OCCO)cc1	-0.641 and -0.244
